Measured values published in article PMC7862700, “An all-to-all approach to the identification of sequence-specific readers for epigenetic DNA modifications on cytosine”.

How the values were obtained:
Assay in all cases: DAPPL (digital affinity profiling via proximity ligation, sequencing); 10 mM Tris-HCl pH 7.5, 50 mM NaCl, 1 mM DTT, 4% glycerol, room temperature, 30 min; GST-TFs on glutathione beads, 16-mer random dsDNA library, 0.1% formaldehyde crosslink after washing; high values mean tight binding
[1] = molecular target: T1, FLI1 (Homo sapiens, UniProt Q01543 1-452); conditions: protein: recombinant; tags: N-terminal GST; dsDNA, one strand shown
T1 sequence: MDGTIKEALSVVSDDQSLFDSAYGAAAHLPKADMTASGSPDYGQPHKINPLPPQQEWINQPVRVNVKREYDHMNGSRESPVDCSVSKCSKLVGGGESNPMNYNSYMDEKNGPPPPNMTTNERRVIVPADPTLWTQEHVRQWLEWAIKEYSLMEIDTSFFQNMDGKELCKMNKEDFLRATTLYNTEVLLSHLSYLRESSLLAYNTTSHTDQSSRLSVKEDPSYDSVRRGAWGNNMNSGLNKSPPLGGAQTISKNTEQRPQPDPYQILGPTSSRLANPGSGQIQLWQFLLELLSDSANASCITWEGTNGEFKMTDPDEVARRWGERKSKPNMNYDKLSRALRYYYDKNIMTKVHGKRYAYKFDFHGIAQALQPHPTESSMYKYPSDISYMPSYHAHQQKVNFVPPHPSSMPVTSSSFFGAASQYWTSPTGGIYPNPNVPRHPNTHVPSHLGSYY
In short: (§1)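 The binding signal reported is, for every hexamer, its read frequency for a factor over its read frequency for the tag-only sample. Reads came from pools of yeast-expressed, GST-fused human transcription factors on glutathione beads, barcoded with DNA and mixed with that sample, which were incubated with 200 nmole of a random double-stranded 16-mer DNA library in Tris/NaCl/DTT/glycerol buffer at room temperature for 30 min. After washing, the pools were crosslinked with 0.1% formaldehyde, proximity-ligated with BsaI/T4 ligase for 1 h at 37 °C, PCR-amplified and sequenced on an Illumina NextSeq500.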

[2] = molecular target: T2, ELK1 (Homo sapiens, UniProt P19419 1-428); conditions: protein: recombinant; tags: N-terminal GST; dsDNA, one strand shown
T2 sequence: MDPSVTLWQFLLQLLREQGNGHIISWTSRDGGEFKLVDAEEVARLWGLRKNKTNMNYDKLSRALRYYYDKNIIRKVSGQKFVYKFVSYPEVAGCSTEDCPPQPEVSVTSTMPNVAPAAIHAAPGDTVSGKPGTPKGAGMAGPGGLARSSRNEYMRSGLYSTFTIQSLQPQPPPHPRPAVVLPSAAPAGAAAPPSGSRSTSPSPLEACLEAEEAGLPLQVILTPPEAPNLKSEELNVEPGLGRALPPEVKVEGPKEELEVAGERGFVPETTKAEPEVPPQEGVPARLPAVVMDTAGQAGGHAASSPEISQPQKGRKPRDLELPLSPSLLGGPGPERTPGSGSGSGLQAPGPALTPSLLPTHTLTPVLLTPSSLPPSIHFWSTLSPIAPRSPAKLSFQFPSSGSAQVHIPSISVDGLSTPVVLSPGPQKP
In short: as §1

[3] = molecular target: T3, GABPA (Homo sapiens, UniProt Q06546 1-454); conditions: protein: recombinant; tags: N-terminal GST; dsDNA, one strand shown
T3 sequence: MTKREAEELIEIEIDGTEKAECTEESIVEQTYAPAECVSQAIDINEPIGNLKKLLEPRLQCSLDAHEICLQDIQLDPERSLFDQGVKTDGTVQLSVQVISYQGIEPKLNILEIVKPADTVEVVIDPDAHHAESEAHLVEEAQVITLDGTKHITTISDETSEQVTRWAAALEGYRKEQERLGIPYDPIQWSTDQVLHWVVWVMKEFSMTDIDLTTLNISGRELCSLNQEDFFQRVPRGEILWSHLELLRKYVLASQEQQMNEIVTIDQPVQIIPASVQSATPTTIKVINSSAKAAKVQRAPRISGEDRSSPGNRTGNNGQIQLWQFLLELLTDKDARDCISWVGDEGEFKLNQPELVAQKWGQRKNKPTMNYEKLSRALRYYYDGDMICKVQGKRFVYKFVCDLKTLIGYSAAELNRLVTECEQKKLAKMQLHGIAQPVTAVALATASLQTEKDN
In short: as §1

[4] = molecular target: T4, ERG (Homo sapiens, UniProt P11308 1-479); conditions: protein: recombinant; tags: N-terminal GST; dsDNA, one strand shown
T4 sequence: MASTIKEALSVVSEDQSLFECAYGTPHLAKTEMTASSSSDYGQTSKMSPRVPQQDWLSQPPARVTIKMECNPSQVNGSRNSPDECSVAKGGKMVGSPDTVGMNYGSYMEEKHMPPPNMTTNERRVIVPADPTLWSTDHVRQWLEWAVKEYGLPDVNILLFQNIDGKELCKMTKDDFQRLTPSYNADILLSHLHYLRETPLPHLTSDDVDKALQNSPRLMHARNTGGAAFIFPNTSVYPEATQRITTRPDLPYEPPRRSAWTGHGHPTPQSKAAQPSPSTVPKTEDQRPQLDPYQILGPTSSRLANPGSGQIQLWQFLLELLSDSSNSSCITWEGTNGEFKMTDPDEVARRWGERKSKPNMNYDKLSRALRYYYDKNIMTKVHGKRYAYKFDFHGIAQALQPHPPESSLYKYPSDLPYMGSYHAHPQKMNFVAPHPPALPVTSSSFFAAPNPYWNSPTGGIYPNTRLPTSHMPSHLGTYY
In short: as §1

[5] = molecular target: ELF1 (Homo sapiens, UniProt P32519 1-619); conditions: protein: recombinant; tags: N-terminal GST; dsDNA, one strand shown
ELF1, sequence (P32519 whole entry): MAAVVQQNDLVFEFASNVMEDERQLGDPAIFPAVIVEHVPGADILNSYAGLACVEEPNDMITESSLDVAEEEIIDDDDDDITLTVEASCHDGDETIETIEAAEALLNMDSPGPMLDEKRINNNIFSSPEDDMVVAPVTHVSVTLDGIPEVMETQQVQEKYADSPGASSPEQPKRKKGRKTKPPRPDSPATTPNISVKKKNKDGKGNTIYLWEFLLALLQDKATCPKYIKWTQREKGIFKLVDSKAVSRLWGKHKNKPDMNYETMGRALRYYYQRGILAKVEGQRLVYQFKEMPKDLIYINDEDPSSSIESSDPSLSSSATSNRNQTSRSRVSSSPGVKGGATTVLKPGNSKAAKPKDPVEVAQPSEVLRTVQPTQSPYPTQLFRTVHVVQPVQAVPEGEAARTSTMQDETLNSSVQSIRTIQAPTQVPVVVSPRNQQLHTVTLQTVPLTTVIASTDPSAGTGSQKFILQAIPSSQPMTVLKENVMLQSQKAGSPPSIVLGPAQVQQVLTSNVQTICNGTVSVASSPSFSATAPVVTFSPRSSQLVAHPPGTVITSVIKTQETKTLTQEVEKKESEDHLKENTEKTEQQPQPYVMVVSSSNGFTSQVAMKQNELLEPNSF
In short: as §1

[6] = molecular target: T5, EHF (Homo sapiens, UniProt Q9NZC4 1-300); conditions: protein: recombinant; tags: N-terminal GST; dsDNA, one strand shown
T5 sequence: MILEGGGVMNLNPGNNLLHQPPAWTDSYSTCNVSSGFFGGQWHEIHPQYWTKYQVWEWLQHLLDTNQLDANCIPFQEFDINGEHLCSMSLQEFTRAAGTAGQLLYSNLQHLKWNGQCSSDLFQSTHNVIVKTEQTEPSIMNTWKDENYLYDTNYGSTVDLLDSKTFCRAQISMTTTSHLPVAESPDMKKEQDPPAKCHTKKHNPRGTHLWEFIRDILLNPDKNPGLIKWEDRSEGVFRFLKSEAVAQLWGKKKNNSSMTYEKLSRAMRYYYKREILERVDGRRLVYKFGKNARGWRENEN
In short: as §1

[7] = molecular target: SPI1 (Homo sapiens, UniProt P17947 1-270); conditions: protein: recombinant; tags: N-terminal GST; dsDNA, one strand shown
In short: as §1

[8] = molecular target: SPIB (Homo sapiens, UniProt Q01892 1-262); conditions: protein: recombinant; tags: N-terminal GST; dsDNA, one strand shown
SPIB, sequence (Q01892 whole entry): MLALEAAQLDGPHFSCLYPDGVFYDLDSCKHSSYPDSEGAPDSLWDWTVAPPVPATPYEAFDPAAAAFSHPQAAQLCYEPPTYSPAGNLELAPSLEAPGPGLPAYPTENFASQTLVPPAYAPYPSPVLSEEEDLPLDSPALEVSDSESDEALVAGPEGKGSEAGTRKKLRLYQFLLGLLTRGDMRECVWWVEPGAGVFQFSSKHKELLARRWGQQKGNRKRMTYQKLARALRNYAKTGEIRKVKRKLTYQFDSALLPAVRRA
In short: as §1

[9] = molecular target: T6, ELK3 (Homo sapiens, UniProt P41970 1-407); conditions: protein: recombinant; tags: N-terminal GST; dsDNA, one strand shown
T6 sequence: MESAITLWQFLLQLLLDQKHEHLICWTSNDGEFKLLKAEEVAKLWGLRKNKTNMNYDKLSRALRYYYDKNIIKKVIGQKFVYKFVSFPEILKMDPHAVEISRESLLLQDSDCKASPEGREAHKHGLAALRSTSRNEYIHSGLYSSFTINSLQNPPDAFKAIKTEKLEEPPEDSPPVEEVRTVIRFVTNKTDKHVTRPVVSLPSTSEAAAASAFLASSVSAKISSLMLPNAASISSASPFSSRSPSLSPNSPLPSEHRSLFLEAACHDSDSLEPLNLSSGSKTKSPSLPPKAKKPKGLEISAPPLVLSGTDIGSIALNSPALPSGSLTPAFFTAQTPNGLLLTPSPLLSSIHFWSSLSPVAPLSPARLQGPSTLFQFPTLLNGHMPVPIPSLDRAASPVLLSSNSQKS
In short: as §1

[10] = molecular target: T7, FEV (Homo sapiens, UniProt Q99581 1-238); conditions: protein: recombinant; tags: N-terminal GST; dsDNA, one strand shown
T7 sequence: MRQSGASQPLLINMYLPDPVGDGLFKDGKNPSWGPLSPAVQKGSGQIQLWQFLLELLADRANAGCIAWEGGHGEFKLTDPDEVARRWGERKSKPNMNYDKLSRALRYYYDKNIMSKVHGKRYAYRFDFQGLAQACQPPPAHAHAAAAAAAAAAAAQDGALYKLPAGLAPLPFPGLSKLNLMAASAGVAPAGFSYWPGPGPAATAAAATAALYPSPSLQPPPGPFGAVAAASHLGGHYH
In short: as §1

[11] = molecular target: ETV5 (Homo sapiens, UniProt P41161 1-510); conditions: protein: recombinant; tags: N-terminal GST; dsDNA, one strand shown
ETV5, sequence (P41161 whole entry): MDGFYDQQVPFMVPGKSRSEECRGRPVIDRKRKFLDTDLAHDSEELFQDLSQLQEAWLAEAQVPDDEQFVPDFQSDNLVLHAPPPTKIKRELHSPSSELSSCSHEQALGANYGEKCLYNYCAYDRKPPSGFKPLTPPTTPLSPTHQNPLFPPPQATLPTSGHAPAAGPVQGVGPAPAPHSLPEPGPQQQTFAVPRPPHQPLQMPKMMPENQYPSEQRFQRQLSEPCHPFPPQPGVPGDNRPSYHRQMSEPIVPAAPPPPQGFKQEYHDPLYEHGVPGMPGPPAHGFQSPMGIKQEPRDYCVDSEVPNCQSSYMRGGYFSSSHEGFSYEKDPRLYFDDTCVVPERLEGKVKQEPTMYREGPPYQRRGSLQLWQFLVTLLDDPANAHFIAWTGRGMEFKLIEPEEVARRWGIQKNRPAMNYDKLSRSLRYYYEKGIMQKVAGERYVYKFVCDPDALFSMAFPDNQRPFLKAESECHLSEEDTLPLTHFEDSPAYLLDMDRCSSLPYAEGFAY
In short: as §1

[12] = molecular target: HSF1 (Homo sapiens, UniProt Q00613 1-529); conditions: protein: recombinant; tags: N-terminal GST; chain copies: 3; dsDNA, one strand shown
HSF1, sequence (Q00613 whole entry): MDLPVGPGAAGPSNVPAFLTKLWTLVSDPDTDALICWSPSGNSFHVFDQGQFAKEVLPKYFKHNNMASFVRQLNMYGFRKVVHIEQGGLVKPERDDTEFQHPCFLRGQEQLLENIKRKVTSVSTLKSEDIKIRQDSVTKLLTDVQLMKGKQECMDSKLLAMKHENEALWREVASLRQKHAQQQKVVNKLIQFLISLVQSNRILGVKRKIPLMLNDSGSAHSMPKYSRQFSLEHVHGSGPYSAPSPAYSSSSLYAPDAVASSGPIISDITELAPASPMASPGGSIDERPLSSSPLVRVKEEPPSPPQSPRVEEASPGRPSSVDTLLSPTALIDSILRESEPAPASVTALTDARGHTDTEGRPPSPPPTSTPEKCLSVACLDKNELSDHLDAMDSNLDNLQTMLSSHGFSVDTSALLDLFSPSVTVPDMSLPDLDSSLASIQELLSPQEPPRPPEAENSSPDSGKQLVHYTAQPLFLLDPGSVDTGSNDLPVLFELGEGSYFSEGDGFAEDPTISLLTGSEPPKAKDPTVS
In short: as §1

[13] = molecular target: T8, SPIC (Homo sapiens, UniProt Q8N5J4 1-248); conditions: protein: recombinant; tags: N-terminal GST; dsDNA, one strand shown
T8 sequence: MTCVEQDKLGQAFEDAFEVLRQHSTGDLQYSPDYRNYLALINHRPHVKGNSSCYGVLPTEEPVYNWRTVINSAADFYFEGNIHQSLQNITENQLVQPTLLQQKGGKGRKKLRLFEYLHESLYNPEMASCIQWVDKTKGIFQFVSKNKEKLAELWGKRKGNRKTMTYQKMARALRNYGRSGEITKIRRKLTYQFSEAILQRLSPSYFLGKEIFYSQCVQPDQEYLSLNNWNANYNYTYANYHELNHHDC
In short: as §1

[14] = molecular target: ELF4 (Homo sapiens, UniProt Q99607 1-663); conditions: protein: recombinant; tags: N-terminal GST; dsDNA, one strand shown
ELF4, sequence (Q99607 whole entry): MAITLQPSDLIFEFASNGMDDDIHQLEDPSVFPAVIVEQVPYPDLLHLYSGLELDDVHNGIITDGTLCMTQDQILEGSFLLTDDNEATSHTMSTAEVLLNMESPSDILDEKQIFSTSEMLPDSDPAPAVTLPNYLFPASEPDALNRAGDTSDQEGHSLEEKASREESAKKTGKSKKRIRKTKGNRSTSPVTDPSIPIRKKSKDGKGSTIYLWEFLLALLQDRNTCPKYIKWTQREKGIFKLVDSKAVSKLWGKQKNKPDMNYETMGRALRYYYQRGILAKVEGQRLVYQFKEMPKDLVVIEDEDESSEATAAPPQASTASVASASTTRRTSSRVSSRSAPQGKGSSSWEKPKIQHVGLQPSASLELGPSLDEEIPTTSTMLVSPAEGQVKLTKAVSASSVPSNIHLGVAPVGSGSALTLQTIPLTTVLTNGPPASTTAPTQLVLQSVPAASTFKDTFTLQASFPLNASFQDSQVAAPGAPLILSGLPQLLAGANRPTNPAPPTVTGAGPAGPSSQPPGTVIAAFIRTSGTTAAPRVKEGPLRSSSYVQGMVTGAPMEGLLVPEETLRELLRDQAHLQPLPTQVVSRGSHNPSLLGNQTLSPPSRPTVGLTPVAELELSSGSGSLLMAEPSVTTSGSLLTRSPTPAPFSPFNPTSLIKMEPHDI
In short: as §1

[15] = molecular target: T9, ELK4 (Homo sapiens, UniProt P28324-2 1-405); conditions: protein: recombinant; tags: N-terminal GST; dsDNA, one strand shown
T9 sequence: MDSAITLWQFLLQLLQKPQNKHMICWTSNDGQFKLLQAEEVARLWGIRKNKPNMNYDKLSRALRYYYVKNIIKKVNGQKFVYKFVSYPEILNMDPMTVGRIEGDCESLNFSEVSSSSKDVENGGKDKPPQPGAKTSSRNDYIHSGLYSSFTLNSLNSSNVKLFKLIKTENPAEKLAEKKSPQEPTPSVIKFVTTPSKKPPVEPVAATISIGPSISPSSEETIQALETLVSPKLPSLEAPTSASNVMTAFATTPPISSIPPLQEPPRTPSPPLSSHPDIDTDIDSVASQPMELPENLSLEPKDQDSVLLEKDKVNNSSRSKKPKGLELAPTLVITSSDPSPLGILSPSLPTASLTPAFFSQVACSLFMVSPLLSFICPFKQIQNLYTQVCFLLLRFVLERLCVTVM
In short: as §1

[16] = molecular target: T10, ETV2 (Homo sapiens, UniProt O00321 1-342); conditions: protein: recombinant; tags: N-terminal GST; dsDNA, one strand shown
T10 sequence: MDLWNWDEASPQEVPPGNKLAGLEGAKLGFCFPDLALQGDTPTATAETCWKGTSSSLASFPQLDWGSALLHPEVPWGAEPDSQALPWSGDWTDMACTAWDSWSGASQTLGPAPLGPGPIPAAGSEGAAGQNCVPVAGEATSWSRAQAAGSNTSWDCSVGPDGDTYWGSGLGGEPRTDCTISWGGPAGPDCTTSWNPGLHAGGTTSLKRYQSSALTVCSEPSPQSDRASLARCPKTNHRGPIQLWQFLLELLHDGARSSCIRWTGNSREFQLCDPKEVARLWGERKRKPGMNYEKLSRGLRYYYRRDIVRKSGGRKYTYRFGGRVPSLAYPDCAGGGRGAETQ
In short: as §1

[17] = molecular target: CRX (Homo sapiens, UniProt O43186 1-299); conditions: protein: recombinant; tags: N-terminal GST; dsDNA, one strand shown
CRX, sequence (O43186 whole entry): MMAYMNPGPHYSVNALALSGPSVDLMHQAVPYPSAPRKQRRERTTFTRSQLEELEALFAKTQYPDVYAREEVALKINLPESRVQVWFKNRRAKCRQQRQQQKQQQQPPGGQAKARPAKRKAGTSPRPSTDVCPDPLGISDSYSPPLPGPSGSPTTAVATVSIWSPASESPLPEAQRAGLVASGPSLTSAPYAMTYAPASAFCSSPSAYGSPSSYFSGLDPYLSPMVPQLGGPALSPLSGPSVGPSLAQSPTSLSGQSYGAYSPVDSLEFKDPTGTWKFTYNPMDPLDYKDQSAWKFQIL
In short: as §1

[18] = molecular target: ETV1 (Homo sapiens, UniProt P50549 1-477); conditions: protein: recombinant; tags: N-terminal GST; dsDNA, one strand shown
ETV1, sequence (P50549 whole entry): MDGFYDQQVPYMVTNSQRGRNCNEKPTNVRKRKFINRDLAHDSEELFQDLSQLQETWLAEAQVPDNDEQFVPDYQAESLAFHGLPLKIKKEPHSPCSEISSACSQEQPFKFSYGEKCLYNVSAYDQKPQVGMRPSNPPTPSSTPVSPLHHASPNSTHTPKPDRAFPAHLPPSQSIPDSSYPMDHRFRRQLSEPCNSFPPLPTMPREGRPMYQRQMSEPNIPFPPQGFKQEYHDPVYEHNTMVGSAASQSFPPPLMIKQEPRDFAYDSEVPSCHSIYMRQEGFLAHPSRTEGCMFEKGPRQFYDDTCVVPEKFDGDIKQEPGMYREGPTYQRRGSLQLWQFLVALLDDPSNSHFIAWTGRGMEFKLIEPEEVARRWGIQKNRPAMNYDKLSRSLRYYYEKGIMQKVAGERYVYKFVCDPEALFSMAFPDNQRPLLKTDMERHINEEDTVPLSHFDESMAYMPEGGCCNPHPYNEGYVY
In short: as §1

GGCTAG was tested, and the binding signal [1] was 1.07 fold enrichment (6-mer frequency, TF over GST control), the binding signal [2] was 1.11 fold enrichment (6-mer frequency, TF over GST control) and the binding signal [3] was 1.1 fold enrichment (6-mer frequency, TF over GST control). For the same sequence, the binding signal [4] was 1.1 fold enrichment (6-mer frequency, TF over GST control), the binding signal [5] was 1.09 fold enrichment (6-mer frequency, TF over GST control) and the binding signal [6] was 1.05 fold enrichment (6-mer frequency, TF over GST control). The binding signal [7] was 1.08 fold enrichment (6-mer frequency, TF over GST control), the binding signal [8] was 1.18 fold enrichment (6-mer frequency, TF over GST control) and the binding signal [9] was 1 fold enrichment (6-mer frequency, TF over GST control). The binding signal [10] was 1.08 fold enrichment (6-mer frequency, TF over GST control), the binding signal [11] was 1.06 fold enrichment (6-mer frequency, TF over GST control) and the binding signal [12] was 1.18 fold enrichment (6-mer frequency, TF over GST control). The binding signal [13] was 1.2 fold enrichment (6-mer frequency, TF over GST control), the binding signal [14] was 1.1 fold enrichment (6-mer frequency, TF over GST control) and the binding signal [15] was 1.22 fold enrichment (6-mer frequency, TF over GST control). For the same sequence, the binding signal [16] was 1.15 fold enrichment (6-mer frequency, TF over GST control), the binding signal [17] was 1.05 fold enrichment (6-mer frequency, TF over GST control) and the binding signal [18] was 1.03 fold enrichment (6-mer frequency, TF over GST control).
